An excerpt weighted towards active compounds, which were near 18% of everything screened.
TDP1 cell CPT – growth inhibition of DT40 Tdp1-/-;hTDP1 cells with camptothecin (screen for TDP1 inhibitors); chicken DT40 Tdp1-/-;hTDP1 cells + 20 nM CPT, ATP luminescence, 48 h; Potency, µM (series often up to 46.2 µM), for the others: top-dose activity change, negative = growth inhibition, most hits filed as inhibitors; 420,000 compounds, 12% hits; AID 686979; further: potency means the concentration at half of the fitted maximal effect; nearly all actives have a fitted effect of over 55% in size
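Chicken DT40 Tdp1-/- cells complemented with human TDP1, 400 cells/well, exposed to compounds plus 20 nM camptothecin for at least 48 h at 37 C; viability read as ATP content by CellTiter-Glo luminescence.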
Six1-Eya2 inh – inhibitors of human Six1/Eya2 interaction | AlphaScreen GST-Six1/His-Eya2 binding, biochemical; stronger effect = lower value | activity change, % (no concentration beside the values) | 360,000 compounds, 0.56% hits | AID 651725; in the data active means activity change below about -65%; inconclusive means mostly about -30% to -63%
Target sequence (O00167 whole entry, looked up): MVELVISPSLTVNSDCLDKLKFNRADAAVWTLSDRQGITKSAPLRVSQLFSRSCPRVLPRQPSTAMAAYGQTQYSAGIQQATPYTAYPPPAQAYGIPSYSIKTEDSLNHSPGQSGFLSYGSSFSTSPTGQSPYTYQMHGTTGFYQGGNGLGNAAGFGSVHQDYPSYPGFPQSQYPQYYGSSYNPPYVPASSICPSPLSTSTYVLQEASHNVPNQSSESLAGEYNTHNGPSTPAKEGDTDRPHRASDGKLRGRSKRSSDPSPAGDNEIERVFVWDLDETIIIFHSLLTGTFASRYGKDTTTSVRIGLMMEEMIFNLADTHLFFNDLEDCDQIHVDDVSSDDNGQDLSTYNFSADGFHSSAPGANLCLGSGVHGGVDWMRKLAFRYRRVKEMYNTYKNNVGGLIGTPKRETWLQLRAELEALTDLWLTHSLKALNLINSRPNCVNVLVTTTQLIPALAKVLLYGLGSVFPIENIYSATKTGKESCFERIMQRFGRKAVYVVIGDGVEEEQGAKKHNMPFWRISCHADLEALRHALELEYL
Target sequence (Q15475 whole entry, looked up): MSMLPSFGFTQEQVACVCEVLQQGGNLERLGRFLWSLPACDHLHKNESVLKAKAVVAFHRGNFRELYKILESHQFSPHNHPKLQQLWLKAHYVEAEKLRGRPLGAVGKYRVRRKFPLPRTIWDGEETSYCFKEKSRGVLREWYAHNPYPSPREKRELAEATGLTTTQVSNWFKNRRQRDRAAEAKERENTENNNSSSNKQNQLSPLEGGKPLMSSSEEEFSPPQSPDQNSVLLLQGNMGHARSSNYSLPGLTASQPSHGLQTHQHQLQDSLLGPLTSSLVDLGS
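AlphaScreen luminescence read after one hour at 37 °C in darkness. Pin-transferred compounds met GST-Six1 and His-Eya2 protein (5X stock 250 nM/500 nM) plus glutathione donor and Ni-chelate acceptor beads (5X, 50 ug/mL).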
TDP1 inh – inhibitors of human tyrosyl-DNA phosphodiesterase TDP1. AID 485290. Q9NUW8. Potency, µM (titrated, usually from 130 µM), without a hit: at the top dose activity change, negative = inhibition, actives largely listed as inhibitors. 350,000 compounds, 0.28% hits. recombinant TDP1, AlphaScreen DNA substrate cleavage; further: potency means the concentration at half of the fitted maximal effect; nearly all actives have a fitted effect of over 40% in size
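Steps: enzyme plus compound, 15 min RT; add biotin/phosphotyrosine-FITC oligonucleotide (15 nM final), react 5 min; add donor/acceptor beads (10 ug/ml final), 10 min; read AlphaScreen. Tdp1 at 1 nM final.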
CtBP-E1A blk – inhibitors of CtBP/E1A interaction; activity change, % (test concentration not listed); 340,000 compounds, 0.49% hits; AlphaScreen GST-E1A/His-CtBP binding, 1536-well; stronger effect = lower value; AID 651724; in the data active means activity change below about -65%; inconclusive means mostly about -30% to -63%
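In 5 uL wells, 23 nL compound meets equimolar GST-E1A and His-CtBP (5X stock 125 nM each) for 2 h, 37 °C. Beads (5X, 50 ug/mL) then 1 h, 37 °C, dark.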
TDP1 cell noCPT – qHTS for Inhibitors of human tyrosyl-DNA phosphodiesterase 1 (TDP1): qHTS in cells in absence of CPT. Potency, µM (top dose mostly 46.2 µM), for inactives: top-dose activity change, negative = growth inhibition, hits mostly inhibitors. 420,000 compounds, 15% hits. DT40 Tdp1-/- hTDP1 cells, no CPT, ATP luminescence, 48 h. AID 686978, 2013; further: potency means the concentration at half of the fitted maximal effect; nearly all actives have a fitted effect of over 55% in size
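A cellular qHTS used chicken DT40 cells lacking endogenous Tdp1 but carrying stably transfected human TDP1. Compounds were applied without camptothecin, and cell growth kinetics were judged by ATP-dependent luminescence after ≥48 hr.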
IL1B secr inh – inhibitors of inflammasome signaling (IL-1 beta secretion) | THP-1 LPS/ATP IL-1B secretion, AlphaLISA, 16 h; stronger effect = lower value | activity change, % at 57.5 µM | 360,000 compounds, 4.7% hits | AID 743279; in the data active means activity change below about -50%; inconclusive means mostly about -30% to -49%
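THP-1 cells pretreated 1 hr with compounds (up to 57.5 uM final), then stimulated with LPS (250 ng/mL final) plus ATP (1.25 mM final); secreted IL-1B measured by AlphaLISA after 16 hr, decreased signal indicating inhibition.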
* marks the source's active call; other numbers are inactive results; ? = inconclusive; . = no result given; [ ] = dose if it differs, or a comment. Unless noted, the call rests on the fitted dose curve; in most records, active means well fitted curve in the direction sought with a large enough effect; inconclusive means small, poorly fitted or top-dose-only effect, or another doubt; inactive means no such curve, though single readings can be large; an effect the other way counts as inactive or inconclusive. On the % scale 0 is the no-effect control and ±100 the full control effect.

SMILES	TDP1 cell CPT	Six1-Eya2 inh	TDP1 inh	CtBP-E1A blk	TDP1 cell noCPT	IL1B secr inh
Cc1nn(CC(=O)N2CCN(c3ccccc3)CC2)c(C)c1[N+](=O)[O-]	1%	-15	5%[0.0935 µM]	-8	-22%	-17
CCC(C)(C)C1CCC(NC(=O)c2ccc(S(=O)(=O)N3CCOCC3)cc2)CC1 (stereo not drawn)	15µM*	8	-3%[56.1 µM]	-2	23µM*	-2
Cc1cccc2c1-c1sc(C(=O)NCCCN3CCCC(C)C3)cc1CO2 (stereo not drawn)	?	10	3%	2	21µM*	-18
O=C(c1cccn1-c1nnc(N2CCCCC2)s1)N1CCN(c2ccc(Cl)cc2)CC1	?	.	3%	.	26µM*	.
Cn1ccc2c(N(Cc3ccccc3)Cc3ccccc3)cc3c(c21)C1CCC3C1 (stereo not drawn)	18µM*	?	.	-21	18µM*	12
O=C(COc1ccc(Cl)cc1)N1CCN(S(=O)(=O)c2cc(F)ccc2F)CC1	?	4	.	-18	?	-29
CC1CN(S(=O)(=O)c2ccc(F)cc2)CN1C(=O)N1CCOCC1 (stereo not drawn)	-21%	6	.	1	-20%	-8
CCN(C(=O)C(C)Sc1ccc(S(=O)(=O)N2CCOCC2)cn1)c1ccccc1 (stereo not drawn)	?	2	2%	2	18µM*	-13
NC(=O)c1ccsc1NC(=O)C1CC1	-19%	-7	.	1	-2%	0
CCCCC1(C)Cc2ccccc2C(=S)N1 (stereo not drawn)	23µM*	-25	8%	-16	?	-4
NC(=O)c1ccccc1NC(=O)Nc1cccc(Cl)c1	12µM*	0	2%	10	?	-1
COc1ccc2c(c1)Cc1sc(NC(=O)c3cccc(Br)c3)nc1-2	?	.	7%	.	?	.
O=C1CC2(CCN(C(=O)c3ccc(Cl)cc3)CC2)Oc2ccccc21	-24%	-7	4%	5	?	-17
CCOC(=O)C(=CNc1ccc(C#N)cc1)C(=O)OCC	7%	-1	-5%	-7	4%	-13
COc1cccc(-c2cnc3c(NC(C)=O)cc(-c4ccccc4OC)cn23)c1	18µM*	-17	.	-17	16µM*	0
CC1CCC(NC(=O)CCS(=O)(=O)c2ccc3c(c2)CC(C)N3C(=O)C2CC2)CC1 (stereo not drawn)	?	2	5%	5	-26%	0
CCOC(=O)c1c(C)c(C(=O)NC(C)COC)c(C)n1C (stereo not drawn)	-5%	-1	6%	4	8%	-1
COc1ccc(OC)c(C2C(C(C)=O)=C(O)C(=O)N2CCc2ccc(OC)c(OC)c2)c1 (stereo not drawn)	4%	1	-5%	3	-5%	3
Clc1ccc(/C=C/c2ccnc3ccccc23)cc1	10µM*	.	.	.	8.9µM*	.
CCOC(=O)C1CCCCN1Cc1cccc(Oc2ccccc2)c1 (stereo not drawn)	-5%	32	.	21	?	-5
CC1CCCN(S(=O)(=O)c2ccc(C(=O)Nc3nnc(C4CC4)o3)cc2)C1 (stereo not drawn)	18µM*	-22	4%	?	?	83
CCOC(=O)c1c(S(=O)(=O)N2CCCC(C(=O)Nc3ccc(C)cc3C)C2)c(C)n(CC)c1C (stereo not drawn)	?	.	5%	.	?	.
CCOCCCN1C(=O)CN(C2CCC(C)CC2)C(=O)C1c1ccc(C)cc1 (stereo not drawn)	?	5	6%	-4	2.3µM*	-11
COc1cccc(NC(=O)c2sc3nc(C)c(C(=O)Nc4ccc(C)cc4C)c(-c4ccc(Br)cc4)c3c2N)c1	?	.	3%	.	-30%	.
Cc1ccc(Cc2c(C)nc3nc(SCC(=O)NCCC(C)C)nn3c2C)cc1	?	.	6%	.	23µM*	.
SMILES	TDP1 cell CPT	Six1-Eya2 inh	TDP1 inh	CtBP-E1A blk	TDP1 cell noCPT	IL1B secr inh
COC(=O)C1=NN(C(=O)c2ccccc2)C(O)(c2ccc([N+](=O)[O-])cc2)C1 (stereo not drawn)	5%	-20	6%	8	-7%	3
CC(=O)Nc1ccc(OCC(O)Cn2c(CO)nc3ccccc32)cc1 (stereo not drawn)	-5%	-4	4%	9	1%	10
COc1ccc2c(c1OC)C(=O)OC2Nc1nc(-c2ccc([N+](=O)[O-])cc2)cs1 (stereo not drawn)	4%	5	1%	1	?	-8
Cc1ccc(C2C(C#N)=C(N)Oc3c2c(=O)n(C)c(=O)n3C)cc1 (stereo not drawn)	-5%	5	-2%	0	-9%	-8
O=C(Nc1cccc(-c2csc(Nc3ccc(Cl)cc3)n2)c1)c1ccccc1	8.2µM*	-30	4%	.	16µM*	-59*
O=C(C=Cc1cccs1)c1cccs1	?	-2	.	5	26µM*	-26
CCOc1ccccc1C(=O)NCC(=O)NNC(=O)CN(C)S(=O)(=O)c1ccc(Cl)cc1	21µM*	23	.	0	12µM*	-4
CC(=O)c1ccc2c(c1)N(C)c1ccccc1S2	-20%	93	.	81	?	-16
CCCNC(=O)C1(C)CCCN(Cc2csc(-c3ccccc3)n2)C1 (stereo not drawn)	?	?	.	-12	21µM*	?
CC(C)(C)NC(=O)C(c1ccnc2ccccc12)n1c(=O)c(-c2cc3ccccc3[nH]2)nc2ccccc21 (stereo not drawn)	?	24	.	12	18µM*	7
Cc1cc(C(=O)CSc2nc(N)cc(=O)[nH]2)c(C)n1CC1CCCO1 (stereo not drawn)	16µM*	0	0%	0	18µM*	15
O=C(O)c1ccc(/C=N/NC(=S)NCCN2CCOCC2)cc1	5%	-10	5%	13	-19%	16
CCN(C(=O)C(NS(=O)(=O)c1cccc2nsnc12)c1ccccc1)c1ccccc1 (stereo not drawn)	?	.	2%	.	23µM*	.
COCCCNC(=O)CSc1c2c(nc3ccc(Cl)cc13)CCCC2	?	-1	5%	-13	?	-155*
Cc1cccn2c(=O)c(/C=C(\C#N)C(=O)NC3CCS(=O)(=O)C3)c(N3CC(C)OC(C)C3)nc12 (stereo not drawn)	7%	-1	0%	4	-23%	-6
CCOC(=O)N1CCc2c(sc3c2c(=O)n(-c2ccc(CC)cc2)c(=O)n3CC(=O)c2ccccc2)C1	?	.	-1%	.	-15%	.
Cc1cccc(C(=O)Nc2ccc3nc(SCC(=O)N4CCc5ccccc54)sc3c2)c1	5.8µM*	.	3%	.	4.6µM*	.
COCCN(C(=O)c1snc(C(N)=O)c1N)C(C(=O)NC1CCCCC1)c1cc(OC)c(OC)c(OC)c1 (stereo not drawn)	-3%	2	.	-12	-10%	?
Fc1ccc(-c2nc3ccc(Cl)cn3c2Cc2cccc(Cl)c2)cc1	-3%	0	.	9	?	8

Source: PubChem BioAssay (National Center for Advancing Translational Sciences (NCATS))
